According to PubChem BioAssay AID1159580 (chemical genetic matrix, 2015):
Out of some 5,500 compounds screened, about 2,000 (36%) were called active. About 18% were inconclusive and are not listed. No stated cut-off is given here; in the data, active means normalized growth mostly below about 0.91 (no sharp cut-off); inconclusive means no clear call, values can overlap the other calls; inactive means mostly above about 0.92. The list shows a part of the results.

Assay: chemical genetic growth profiling, strain panel (AID 1159580);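 further: tested at 20 µM; growth read once vehicle control cultures reached saturation at 30 °C; 1 = growth at the plate median or of vehicle wells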
Conditions: growth OD
[1] = S. cerevisiae deletion strains, locus YDL101C, strain DUN1, stronger effect = lower value
[2] = S. cerevisiae deletion strains, locus YJL095W, strain BCK1, stronger effect = lower value
[3] = S. cerevisiae deletion strains, locus YOR061W, strain CKA2, stronger effect = lower value

Measured: normalized growth

COC(=O)c1cnn(-c2c(Cl)cccc2Cl)c1C=C(C#N)C#N
active: S. cerevisiae deletion strains, locus YLR113W, strain HOG1, stronger effect = lower value 0.748 | S. cerevisiae deletion strains, locus YPL256C, strain CLN2, stronger effect = lower value 0.781
inactive: S. cerevisiae deletion strains, locus YAR019C, strain CDC15, stronger effect = lower value 0.939 | S. cerevisiae deletion strains, locus YBL105C, strain PKC1, stronger effect = lower value 0.957 | S. cerevisiae deletion strains, locus YBR135W, strain CKS1, stronger effect = lower value 0.954 | S. cerevisiae deletion strains, locus YBR136W, strain MEC1, stronger effect = lower value 0.952 | S. cerevisiae deletion strains, locus YBR160W, strain CDC28, stronger effect = lower value 0.955 | S. cerevisiae deletion strains, locus YDL017W, strain CDC7, stronger effect = lower value 0.953 | S. cerevisiae deletion strains, locus YDL028C, strain MPS1, stronger effect = lower value 0.946 | [1] 0.944 | S. cerevisiae deletion strains, locus YDL108W, strain KIN28, stronger effect = lower value 0.961 | S. cerevisiae deletion strains, locus YDL132W, strain cdc53, stronger effect = lower value 0.942 | S. cerevisiae deletion strains, locus YDL214C, strain PRR2, stronger effect = lower value 0.966 | S. cerevisiae deletion strains, locus YDR052C, strain DBF4, stronger effect = lower value 0.948 | S. cerevisiae deletion strains, locus YDR054C, strain cdc34, stronger effect = lower value 0.943 | S. cerevisiae deletion strains, locus YDR226W, strain ADK1, stronger effect = lower value 0.956 | S. cerevisiae deletion strains, locus YDR477W, strain SNF1, stronger effect = lower value 0.972 | S. cerevisiae deletion strains, locus YER123W, strain YCK3, stronger effect = lower value 0.954 | S. cerevisiae deletion strains, locus YER133W, strain GLC7, stronger effect = lower value 0.922 | S. cerevisiae deletion strains, locus YFL009W, strain cdc4, stronger effect = lower value 0.936 | S. cerevisiae deletion strains, locus YFL029C, strain CAK1, stronger effect = lower value 0.954 | S. cerevisiae deletion strains, locus YFR003C, strain YPI1, stronger effect = lower value 0.95 | S. cerevisiae deletion strains, locus YFR019W, strain FAB1, stronger effect = lower value 0.966 | S. cerevisiae deletion strains, locus YFR028C, strain CDC14, stronger effect = lower value 0.949 | S. cerevisiae deletion strains, locus YGR040W, strain KSS1, stronger effect = lower value 0.944 | S. cerevisiae deletion strains, locus YGR052W, strain FMP48, stronger effect = lower value 0.93 | S. cerevisiae deletion strains, locus YGR092W, strain DBF2, stronger effect = lower value 0.912 | S. cerevisiae deletion strains, locus YHR079C, strain IRE1, stronger effect = lower value 0.775 | S. cerevisiae deletion strains, locus YHR082C, strain KSP1, stronger effect = lower value 1.1 | S. cerevisiae deletion strains, locus YHR205W, strain SCH9, stronger effect = lower value 1 | S. cerevisiae deletion strains, locus YIL147C, strain SLN1, stronger effect = lower value 0.947 | [2] 0.782 | S. cerevisiae deletion strains, locus YJL128C, strain PBS2, stronger effect = lower value 0.969 | S. cerevisiae deletion strains, locus YJL157C, strain FAR1, stronger effect = lower value 0.962 | S. cerevisiae deletion strains, locus YJR016C, strain ILV3, stronger effect = lower value 0.955 | S. cerevisiae deletion strains, locus YJR066W, strain TOR1 (second series), stronger effect = lower value 0.964 | S. cerevisiae deletion strains, locus YJR066W, strain TOR1, stronger effect = lower value 1.08 | S. cerevisiae deletion strains, locus YKL048C, strain ELM1, stronger effect = lower value 0.922 | S. cerevisiae deletion strains, locus YKL067W, strain YNK1, stronger effect = lower value 0.955 | S. cerevisiae deletion strains, locus YKL101W, strain HSL1, stronger effect = lower value 0.958 | S. cerevisiae deletion strains, locus YKL193C, strain SDS22, stronger effect = lower value 0.949 | S. cerevisiae deletion strains, locus YKL203C, strain TOR2, stronger effect = lower value 1.03 | S. cerevisiae deletion strains, locus YLR133W, strain CKI1, stronger effect = lower value 0.968 | S. cerevisiae deletion strains, locus YLR403W, strain SFP1, stronger effect = lower value 0.975 | S. cerevisiae deletion strains, locus YML070W, strain DAK1, stronger effect = lower value 0.961 | S. cerevisiae deletion strains, locus YMR001C, strain CDC5, stronger effect = lower value 0.953 | S. cerevisiae deletion strains, locus YMR205C, strain PFK2 (second series), stronger effect = lower value 0.975 | S. cerevisiae deletion strains, locus YMR277W, strain FCP1, stronger effect = lower value 0.949 | S. cerevisiae deletion strains, locus YNL006W, strain LST8, stronger effect = lower value 0.955 | S. cerevisiae deletion strains, locus YNL020C, strain ARK1, stronger effect = lower value 0.969 | S. cerevisiae deletion strains, locus YNL161W, strain CBK1, stronger effect = lower value 0.94 | S. cerevisiae deletion strains, locus YNL183C, strain NPR1, stronger effect = lower value 0.863 | S. cerevisiae deletion strains, locus YNL207W, strain RIO2, stronger effect = lower value 0.95 | S. cerevisiae deletion strains, locus YNL222W, strain SSU72, stronger effect = lower value 0.966 | S. cerevisiae deletion strains, locus YNL307C, strain MCK1 (second series), stronger effect = lower value 0.986 | S. cerevisiae deletion strains, locus YOL078W, strain AVO1, stronger effect = lower value 0.946 | S. cerevisiae deletion strains, locus YOL136C, strain PFK27, stronger effect = lower value 0.969 | [3] 0.95 | S. cerevisiae deletion strains, locus YOR119C, strain RIO1, stronger effect = lower value 0.961 | S. cerevisiae deletion strains, locus YOR231W, strain MKK1, stronger effect = lower value 0.797 | S. cerevisiae deletion strains, locus YOR329C, strain SCD5, stronger effect = lower value 0.947 | S. cerevisiae deletion strains, locus YPL031C, strain PHO85, stronger effect = lower value 0.948 | S. cerevisiae deletion strains, locus YPL153C, strain RAD53, stronger effect = lower value 0.938 | S. cerevisiae deletion strains, locus YPL204W, strain HRR25, stronger effect = lower value 0.956 | S. cerevisiae deletion strains, locus YPL209C, strain IPL1, stronger effect = lower value 0.954 | S. cerevisiae deletion strains, locus YPR025C, strain CCL1, stronger effect = lower value 0.942 | S. cerevisiae deletion strains, locus YPR106W, strain ISR1, stronger effect = lower value 0.942 | S. cerevisiae deletion strains, locus YPR111W, strain DBF20, stronger effect = lower value 0.953 | S. cerevisiae deletion strains, strain NNK1, stronger effect = lower value 0.969 | S. cerevisiae deletion strains, strain TSCII, stronger effect = lower value 0.943

O=C(O)/C=C1\CCCc2ccccc2C1O (stereo unspecified)
inactive: S. cerevisiae deletion strains, locus YAL013W, strain DEP1, stronger effect = lower value 1.01 | S. cerevisiae deletion strains, locus YBR021W, strain FUR4, stronger effect = lower value 1.01 | S. cerevisiae deletion strains, locus YBR229C, strain ROT2, stronger effect = lower value 0.965 | S. cerevisiae deletion strains, locus YCL029C, strain bik1, stronger effect = lower value 0.982 | S. cerevisiae deletion strains, locus YDL035C, strain GPR1, stronger effect = lower value 0.993 | S. cerevisiae deletion strains, locus YDL074C, strain BRE1, stronger effect = lower value 0.96 | [1] 0.988 | S. cerevisiae deletion strains, locus YDL134C, strain PPH21, stronger effect = lower value 0.992 | S. cerevisiae deletion strains, locus YDL185W, strain tfp1, stronger effect = lower value 0.945 | S. cerevisiae deletion strains, locus YDL192W, strain arf1, stronger effect = lower value 0.977 | S. cerevisiae deletion strains, locus YDR101C, strain arx1, stronger effect = lower value 0.993 | S. cerevisiae deletion strains, locus YDR150W, strain NUM1, stronger effect = lower value 0.991 | S. cerevisiae deletion strains, locus YDR162C, strain NBP2, stronger effect = lower value 0.987 | S. cerevisiae deletion strains, locus YDR318W, strain mcm21, stronger effect = lower value 0.985 | S. cerevisiae deletion strains, locus YDR388W, stronger effect = lower value 0.989 | S. cerevisiae deletion strains, locus YDR502C, strain sam2, stronger effect = lower value 0.976 | S. cerevisiae deletion strains, locus YEL061C, strain CIN8, stronger effect = lower value 0.995 | S. cerevisiae deletion strains, locus YER110C, stronger effect = lower value 0.982 | S. cerevisiae deletion strains, locus YER155C, strain BEM2, stronger effect = lower value 1.01 | S. cerevisiae deletion strains, locus YER167W, strain BCK2, stronger effect = lower value 0.998 | S. cerevisiae deletion strains, locus YGL078C, strain dbp3, stronger effect = lower value 0.992 | S. cerevisiae deletion strains, locus YGL086W, strain mad1, stronger effect = lower value 0.991 | S. cerevisiae deletion strains, locus YGL248W, strain PDE1, stronger effect = lower value 0.979 | S. cerevisiae deletion strains, locus YGR078C, strain PAC10, stronger effect = lower value 1 | S. cerevisiae deletion strains, locus YGR135W, strain pre9, stronger effect = lower value 0.98 | S. cerevisiae deletion strains, locus YGR229C, strain SMI1, stronger effect = lower value 0.997 | S. cerevisiae deletion strains, locus YGR252W, strain gcn5, stronger effect = lower value 0.962 | S. cerevisiae deletion strains, locus YHR030C, strain SLT2, stronger effect = lower value 1.01 | S. cerevisiae deletion strains, locus YHR079C, strain IRE1 (second series), stronger effect = lower value 0.992 | S. cerevisiae deletion strains, locus YHR094C, strain hxt1, stronger effect = lower value 0.984 | S. cerevisiae deletion strains, locus YHR129C, strain ARP1, stronger effect = lower value 0.992 | S. cerevisiae deletion strains, locus YHR200W, strain rpn10, stronger effect = lower value 0.989 | S. cerevisiae deletion strains, locus YIL066C, strain RNR3, stronger effect = lower value 0.996 | S. cerevisiae deletion strains, locus YIL073C, strain SPO22, stronger effect = lower value 0.974 | S. cerevisiae deletion strains, locus YIL125W, strain kgd1, stronger effect = lower value 0.975 | S. cerevisiae deletion strains, locus YIR030C, strain dcg1, stronger effect = lower value 0.988 | [2] 1.01 | S. cerevisiae deletion strains, locus YJL134W, strain LCB3, stronger effect = lower value 0.986 | S. cerevisiae deletion strains, locus YJL168C, strain set2, stronger effect = lower value 0.986 | S. cerevisiae deletion strains, locus YJL187C, strain SWE1 (second series), stronger effect = lower value 0.99 | S. cerevisiae deletion strains, locus YJR043C, strain POL32, stronger effect = lower value 0.998 | S. cerevisiae deletion strains, locus YJR075W, strain HOC1, stronger effect = lower value 0.985 | S. cerevisiae deletion strains, locus YKL009W, strain mrt4, stronger effect = lower value 0.955 | S. cerevisiae deletion strains, locus YKL068W, stronger effect = lower value 0.981 | S. cerevisiae deletion strains, locus YKL085W, strain MDH1 (second series), stronger effect = lower value 0.98 | S. cerevisiae deletion strains, locus YKL085W, strain MDH1, stronger effect = lower value 0.98 | S. cerevisiae deletion strains, locus YKL190W, strain CNB1, stronger effect = lower value 0.996 | S. cerevisiae deletion strains, locus YKR001C, strain vps1, stronger effect = lower value 0.978 | S. cerevisiae deletion strains, locus YLR039C, strain RIC1, stronger effect = lower value 0.944 | S. cerevisiae deletion strains, locus YLR058C, strain SHM2, stronger effect = lower value 0.988 | S. cerevisiae deletion strains, locus YLR102C, strain apc9, stronger effect = lower value 0.977 | S. cerevisiae deletion strains, locus YLR262C, strain YPT6, stronger effect = lower value 0.937 | S. cerevisiae deletion strains, locus YLR268W, strain sec22, stronger effect = lower value 0.984 | S. cerevisiae deletion strains, locus YLR330W, strain CHS5, stronger effect = lower value 0.998 | S. cerevisiae deletion strains, locus YLR342W, strain FKS1 (second series), stronger effect = lower value 0.983 | S. cerevisiae deletion strains, locus YLR371W, strain rom2, stronger effect = lower value 0.975 | S. cerevisiae deletion strains, locus YLR418C, strain cdc73, stronger effect = lower value 0.989 | S. cerevisiae deletion strains, locus YML016C, strain PPZ1, stronger effect = lower value 0.964 | S. cerevisiae deletion strains, locus YML032C, strain rad52, stronger effect = lower value 0.982 | S. cerevisiae deletion strains, locus YML124C, strain tub3, stronger effect = lower value 0.992 | S. cerevisiae deletion strains, locus YMR078C, strain ctf18, stronger effect = lower value 0.977 | S. cerevisiae deletion strains, locus YMR223W, strain ubp8, stronger effect = lower value 0.991 | S. cerevisiae deletion strains, locus YMR263W, strain SAP30, stronger effect = lower value 0.952 | S. cerevisiae deletion strains, locus YMR307W, strain GAS1, stronger effect = lower value 0.991 | S. cerevisiae deletion strains, locus YNL067W, strain RPL9B, stronger effect = lower value 0.998 | S. cerevisiae deletion strains, locus YNL128W, strain TEP1, stronger effect = lower value 0.976 | S. cerevisiae deletion strains, locus YNL153C, strain GIM3, stronger effect = lower value 0.998 | S. cerevisiae deletion strains, locus YNL233W, strain BNI4, stronger effect = lower value 1.01 | S. cerevisiae deletion strains, locus YNL250W, strain rad50, stronger effect = lower value 0.979 | S. cerevisiae deletion strains, locus YNL271C, strain bni1, stronger effect = lower value 0.987 | S. cerevisiae deletion strains, locus YNL298W, strain CLA4, stronger effect = lower value 0.964 | S. cerevisiae deletion strains, locus YNL307C, strain MCK1, stronger effect = lower value 0.986 | S. cerevisiae deletion strains, locus YNL322C, strain KRE1, stronger effect = lower value 0.986 | S. cerevisiae deletion strains, locus YNR052C, strain pop2, stronger effect = lower value 0.989 | S. cerevisiae deletion strains, locus YOL006C, strain TOP1, stronger effect = lower value 0.983 | S. cerevisiae deletion strains, locus YOL012C, strain htz1 0.943 | S. cerevisiae deletion strains, locus YOL147C, strain pex11, stronger effect = lower value 0.991 | [3] 0.974 | S. cerevisiae deletion strains, locus YOR069W, strain VPS5, stronger effect = lower value 1 | S. cerevisiae deletion strains, locus YOR136W, strain idh2, stronger effect = lower value 0.995 | S. cerevisiae deletion strains, locus YOR144C, strain elg1, stronger effect = lower value 0.991 | S. cerevisiae deletion strains, locus YOR184W, strain ser1, stronger effect = lower value 0.985 | S. cerevisiae deletion strains, locus YOR316C, strain cot1, stronger effect = lower value 0.975 | S. cerevisiae deletion strains, locus YPL055C, strain LGE1, stronger effect = lower value 0.971 | S. cerevisiae deletion strains, locus YPL241C, strain CIN2, stronger effect = lower value 0.997 | S. cerevisiae deletion strains, locus YPR119W, strain clb2, stronger effect = lower value 0.995 | S. cerevisiae deletion strains, locus YPR141C, strain kar3, stronger effect = lower value 0.964 | S. cerevisiae deletion strains, locus YPR163C, strain tif3, stronger effect = lower value 0.99 | S. cerevisiae deletion strains, locus YPR167C, strain met16, stronger effect = lower value 0.987 | S. cerevisiae deletion strains, strain wtn01, stronger effect = lower value 0.98 | S. cerevisiae strains, strain wild type, stronger effect = lower value 0.991
